# Measurements as given in PubChem BioAssay (NCATS).
# Results filed as inconclusive are left out. A call without a number means that no potency is given here. The source made the active and inactive calls. The call rests on the fitted dose curve; in most records, active means well fitted cell-killing curve with a large enough effect; inconclusive means small, poorly fitted or top-dose-only effect; inactive means flat fitted curve, though single readings scatter.
# Experiment: qHTS of pediatric cancer cell lines to identify multiple opportunities for drug repurposing: Primary screen for DAOY cells (AID 1347090); further: nearly all actives have a fitted effect of over 55% in size
# Conditions: DAOY medulloblastoma viability, CellTiter-Glo luminescence, 48 h; series mostly up to 46 µM; activity change, negative = cytotoxic: at the top concentration
# Description: Drug repurposing or repositioning has been offered as a strategy for drug development in oncology programs. This approach has special potential for childhood cancers and other rare or orphan diseases, where the expected return on new drug development has been a disincentive to pharmaceuticals.
# In this project we exploit the poly-pharmacology of drugs to discover new indications via phenotypic screening of a panel of 19 well-characterized cell lines derived from solid tumors seen in children and adolescents. The goal is to identify approved drugs with previously unrecognized anticancer properties that has the potential to reveal new mechanisms and biological processes involved in carcinogenesis or drug resistance. We employed a titration-based paradigm (quantitative high-throughput screening or qHTS), where all compounds were tested at multiple concentrations for their effect on cell viability. Concentration-response curves (CRCs) were derived directly from the primary screen, and both potency and efficacy values were used to identify compounds with robust bioactivity profiles. We screened the NIH Chemical Genomics Center (NCGC) Pharmaceutical Collection (NPC) and Mechanism Interrogation Plate (MIPE) small molecule collections of approved and investigational compounds against these cell lines; and measured metabolically active cells after 48 hours of compound treatment as a proxy for cell viability.
# Assay Submitter: Nathalia J. Martinez, National Center for Advancing Translational Sciences, National Institutes of Health, Rockville, MD, USA; email: natalia.martinez@nih.gov
# [1] Shen, M et al. Quantitative high-throughput phenotypic screening of pediatric cancer cell lines identifies multiple opportunities for drug repurposing. Oncotarget 2017 Dec 19;9(4):4758-4772. PMID 29435139.
# The cells were obtained from University of North Carolina (UNC), Pediatric Preclinical Testing Program (PPT), and Coriell Institute (CI).
# qHTS cell viability assay:
# Cells were assayed in growth media at a density of 500-1,000 cells/well. Five microliters of cells were dispensed into 1,536-well, white, solid-bottom, TC-treated plates (Greiner Bio One) using a multidrop dispenser and incubated at 37 degrees C, 5% CO2, under a humidified atmosphere for 5 hours. Twenty-three nanoliters of compounds and controls (neutral control DMSO or positive control bortezomib at final concentration of 2.3 µM) were subsequently transferred by Kalypsys pintool. For primary screens, the MIPE collection was tested at 11-point dilutions (final concentrations range from 0.78 nM to 46 µM) and the NPC collection at 8-point dilutions (final concentrations range from 0.59 nM to 46 µM). Compounds tested in follow-up screens were assayed at 11-point dilutions. Cells were incubated for 48 hours, followed by addition of 3 uL of CellTiter-Glo (Promega). After a 15 min incubation at room temperature, samples were analyzed for luminescence intensity using a ViewLux High-throughput CCD imager equipped with clear filters.
# Potency means the concentration at half of the fitted maximal effect.
Structure (SMILES),"activity change, negative = cytotoxic",Potency
Nc1nnc(-c2cccc(Cl)c2Cl)c(N)n1,-6.02% (inactive),–
COc1cc2nc(N(C)CCCNC(=O)C3CCCO3)nc(N)c2cc1OC (stereo not given),–,inactive
OCCN1CCN(CCCN2c3ccccc3Sc3ccc(C(F)(F)F)cc32)CC1,-14.4% (inactive),–
Clc1ccc2c(c1)C(N1CCNCC1)=Nc1ccccc1O2,–,inactive
Cc1cc(C(C)(C)C)c(O)c(C)c1CC1=NCCN1,–,inactive
Nc1nc2c(ncn2COC(CO)CO)c(=O)[nH]1,4.18% (inactive),–
Cc1cn([C@H]2C[C@H](N=[N+]=[N-])[C@@H](CO)O2)c(=O)[nH]c1=O,–,inactive
O=C(CCCN1CCC(O)(c2ccc(Cl)cc2)CC1)c1ccc(F)cc1,–,inactive
CC#C[C@]1(O)CC[C@H]2[C@@H]3CCC4=CC(=O)CCC4=C3[C@@H](c3ccc(N(C)C)cc3)C[C@@]21C,–,469 nM (active)
CC(C)Cc1ccc(C(C)C(=O)O)cc1 (stereo not given),–,inactive
Cn1cnc2c1c(=O)[nH]c(=O)n2C,-0.666% (inactive),–
Nc1c2c(nc3ccccc13)CCCC2,–,inactive
COc1nc(C)nc(Cl)c1NC1=NCCN1,–,inactive
NS(=O)(=O)c1cc2c(cc1Cl)NCNS2(=O)=O,16.3% (inactive),–
Clc1ccccc1C(c1ccccc1)(c1ccccc1)n1ccnc1,-16.6% (inactive),–
NC(CO)C(=O)NNCc1ccc(O)c(O)c1O (stereo not given),–,inactive
NC(=O)OCC(COC(N)=O)c1ccccc1,–,inactive
Cc1ccc(-c2cc(C(F)(F)F)nn2-c2ccc(S(N)(=O)=O)cc2)cc1,-15.2% (inactive),–
Cc1cnc(C(=O)NCCc2ccc(S(=O)(=O)NC(=O)NC3CCCCC3)cc2)cn1,–,inactive
CC1(C)O[C@H]2CC(=O)OC[C@]23[C@H]2CC[C@@]4(C)[C@H](c5ccoc5)OC(=O)[C@H]5O[C@]54[C@]2(C)C(=O)C[C@@H]13,–,inactive

Structure (SMILES),"activity change, negative = cytotoxic",Potency
CS(=O)(=O)CCNCc1ccc(-c2ccc3ncnc(Nc4ccc(OCc5cccc(F)c5)c(Cl)c4)c3c2)o1,–,235 nM (active)
CCCNCC(O)COc1ccccc1C(=O)CCc1ccccc1 (stereo not given),–,inactive
NCCS(=O)(=O)O,–,inactive
CN1C2CCC1CC(OC(=O)C(CO)c1ccccc1)C2 (stereo not given),0.287% (inactive),–
NC12CC3CC(CC(C3)C1)C2,12.2% (inactive),–
C[C@H]1c2cccc(O)c2C(O)=C2C(=O)[C@]3(O)C(O)=C(C(N)=O)C(=O)[C@@H](N(C)C)[C@@H]3[C@@H](O)[C@@H]21,–,inactive
Clc1ccc(C(c2ccccc2Cl)C(Cl)Cl)cc1 (stereo not given),-24.4% (inactive),–
Nc1ccn([C@H]2CC[C@@H](CO)O2)c(=O)n1,-1.02% (inactive),–
O=C(c1ccc(F)cc1)C1CCN(CCn2c(=O)[nH]c3ccccc3c2=O)CC1,–,inactive
CC(COc1ccccc1)N(CCCl)Cc1ccccc1 (stereo not given),–,inactive
CN(CCOc1ccc(NS(C)(=O)=O)cc1)CCc1ccc(NS(C)(=O)=O)cc1,–,inactive
CC(C(=O)O)c1cccc(C(=O)c2ccccc2)c1 (stereo not given),-4.11% (inactive),–
CN(C)CCOC(c1ccccc1)c1ccccc1,6.97% (inactive),–
COc1cc2nc(N3CCN(C(=O)C4COc5ccccc5O4)CC3)nc(N)c2cc1OC (stereo not given),-8.6% (inactive),–
O=C(C1CCCCC1)N1CC(=O)N2CCc3ccccc3C2C1 (stereo not given),-8.22% (inactive),–
CN(C)C(=N)N=C(N)N,–,inactive
CCOC(=O)C(C)(C)Oc1ccc(Cl)cc1,–,inactive
COc1ccc(C2CNC(=O)C2)cc1OC1CCCC1 (stereo not given),–,inactive
N[C@@H](Cc1c[nH]c2ccc(O)cc12)C(=O)O,–,inactive
O=C1Cc2cc(CCN3CCN(c4nsc5ccccc45)CC3)c(Cl)cc2N1,–,inactive
